Assay outcomes (PubChem BioAssay)
The list is not random: actives were taken first. Their share in the collection is about 7%.
KAT2A inh = blocks human GCN5L2 histone acetyltransferase; AID 504327; Potency, µM (series often up to 58.9 µM), inactives show top-dose activity change, negative = inhibition, actives largely listed as inhibitors; 0.21% of 390,000 active; GCN5L2 HAT assay, ThioGlo1 CoA-SH fluorescence; further: potency means the concentration at half of the fitted maximal effect; on the % scale 0 is the no-effect control and ±100 the full control effect
Target sequence (Q92830 whole entry, looked up): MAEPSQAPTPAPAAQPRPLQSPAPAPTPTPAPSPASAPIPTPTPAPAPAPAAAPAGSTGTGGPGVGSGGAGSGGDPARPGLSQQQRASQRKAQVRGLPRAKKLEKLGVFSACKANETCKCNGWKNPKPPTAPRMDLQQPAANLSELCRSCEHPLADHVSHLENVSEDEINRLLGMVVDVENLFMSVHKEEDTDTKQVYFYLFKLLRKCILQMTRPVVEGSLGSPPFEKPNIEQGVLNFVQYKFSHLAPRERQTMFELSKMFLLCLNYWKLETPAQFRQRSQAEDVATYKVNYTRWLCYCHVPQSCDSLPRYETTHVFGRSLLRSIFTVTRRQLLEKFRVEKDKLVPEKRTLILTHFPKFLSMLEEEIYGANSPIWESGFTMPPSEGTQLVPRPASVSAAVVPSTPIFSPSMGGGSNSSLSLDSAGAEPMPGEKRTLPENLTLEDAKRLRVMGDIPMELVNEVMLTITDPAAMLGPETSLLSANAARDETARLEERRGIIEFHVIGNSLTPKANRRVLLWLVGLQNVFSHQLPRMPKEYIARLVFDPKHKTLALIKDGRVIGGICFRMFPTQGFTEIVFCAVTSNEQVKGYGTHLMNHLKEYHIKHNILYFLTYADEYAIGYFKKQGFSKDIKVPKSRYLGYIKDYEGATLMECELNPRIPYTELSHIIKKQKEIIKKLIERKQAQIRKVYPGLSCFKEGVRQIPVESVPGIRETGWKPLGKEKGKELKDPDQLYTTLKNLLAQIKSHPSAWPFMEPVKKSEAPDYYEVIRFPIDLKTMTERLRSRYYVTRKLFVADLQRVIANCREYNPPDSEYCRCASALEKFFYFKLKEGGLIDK
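ThioGlo1-coupled HAT assay: 20nM GCN5L2, 70uM acetyl-CoA, 75uM H3(1-25) peptide, pH 7.5. Fluorescence read at 340/540nm at start and after 20 min at room temperature.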
JMJD2A Tudor inh = JMJD2A Tudor domain (human) inhibition; O75164; Potency, µM (series often up to 114 µM), without a hit: at the highest dose activity change, negative = inhibition, hits mostly inhibitors; AlphaScreen JMJD2A-Tudor / H3K4me3 peptide binding; 4.4% of 390,000 active; further: potency means the concentration at half of the fitted maximal effect; on the % scale 0 is the no-effect control and ±100 the full control effect; nearly all actives have a fitted effect of over 50% in size
HP1b chromo inh = inhibitors of HP1-beta chromodomain binding to methylated histone tails | AlphaScreen HP1-beta / biotin-H3K9me3 peptide binding | P83916 | Potency, µM (top dose mostly 114 µM), for inactives: at the highest dose activity change, negative = inhibition, usual class: inhibitors | 0.56% of 390,000 active; further: potency means the concentration at half of the fitted maximal effect; nearly all actives have a fitted effect of over 70% in size
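AlphaScreen: HP1-beta (50 nM) preformed 30 min with biotin-H3(1-18)K9me3 peptide (50 nM) in PBS pH 7.4, 0.01% Tween-20. Compound added for 30 min at RT, then streptavidin donor/nickel chelate acceptor beads (10 ug/mL) for 30 min.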
BAZ2B block = BAZ2B (human) inhibition | Q9UIF8 | AlphaScreen BAZ2B-H3K14Ac peptide displacement | Potency, µM (titrated, usually from 114 µM), for the others: at the top dose activity change, negative = inhibition, actives largely listed as inhibitors | 4.4% of 360,000 active; further: potency means the concentration at half of the fitted maximal effect; on the % scale 0 is the no-effect control and ±100 the full control effect; nearly all actives have a fitted effect of over 60% in size
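BAZ2B 50 nM plus b-H3(5-23)K14Ac 50 nM, PBS pH 7.4/0.01% Tween-20, 30 min RT; compound added (max 110 uM), 30 min RT; streptavidin donor/Ni-chelate acceptor beads 10 ug/mL final, 20 min dark; AlphaScreen read.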
PLK1 PBD block = PLK1 (human) polo-box domain binding inhibition; Plk1 PBD binding of FITC phosphopeptide, fluorescence polarization; Potency, µM, without a hit: max response, negative = inhibition, most hits filed as inhibitors; 2.8% of 360,000 active; AID 720504; further: potency means the concentration at half of the fitted maximal effect; series mostly up to about 57 µM; on the % scale 0 is the no-effect control and ±100 the full control effect; nearly all actives have a fitted effect of over 65% in size
PI5P4Ka inh = blocks human PI5P4K alpha kinase activity. AID 652105. 1.2% of 330,000 active. PI5P4Kalpha enzyme, ADP-Glo luminescence, 60 min; stronger effect = lower value. P48426. max response, %; active means max response of -50% or lower; inconclusive means between -30% and -50%; inactive means -30% or higher; further: value at the top dose of about 77 µM; on the % scale 0 is the no-effect control and ±100 the full control effect
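Controls without substrate or without enzyme flank wells where PI5P4Kalpha converts substrate using 5 microM ATP (final). Incubation lasts 60 minutes at room temperature; ADP formed is read by ADP-Glo luminescence.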
* hit, by the source's call; ? = inconclusive; . = no result shown; [ ] = another dose, or the depositor's remark. Unless noted, the call rests on the fitted dose curve; in most records, active means well fitted curve in the direction sought with a large enough effect; inconclusive means small, poorly fitted or top-dose-only effect, or another doubt; inactive means no such curve, though single readings can be large; an effect the other way counts as inactive or inconclusive.

SMILES	KAT2A inh	JMJD2A Tudor inh	HP1b chromo inh	BAZ2B block	PLK1 PBD block	PI5P4Ka inh
CC(=O)c1ccc(NC(=O)/C(=C\c2ccccc2)NC(=O)/C=C/c2ccccc2)cc1	-11%	-13%	33%	-1%	-2%	2
COc1cc(/C=C2\CC/C(=C\c3cc(OC)c(O)c(OC)c3)C2=O)cc(OC)c1O	-11%	45µM*	?	50µM*	4.7µM*	?
O=C(NCCN1C(=O)S/C(=C\c2cccnc2)C1=O)C1=NN(c2ccccc2)C(=O)CC1	-7%	3.5µM*	-29%	-11%	3.8µM*	-67*
CCCC[C@@H]1CNCCN1CCc1cc(C(F)(F)F)cc(C(F)(F)F)c1	-6%	-25%	47%	-9%	-2%	6
O=C(NNC(=O)c1cc(Br)c(Br)s1)c1ccncc1	-1%	-13%	17%	8%	-1%	-7
Cc1cccc(-n2c(-c3ccoc3C)n[nH]c2=S)c1	-5%	8.9µM*	-17%	-11%	-9%	2
Cc1nc(NC(=O)C(Cl)Cl)sc1C(=O)N(C)C	1%	79µM*	10%	?	?	-6
Cc1cccc(-n2nc(C)c(C(=O)Nc3cc(C)ccc3C)c2-n2cccc2)c1	2%	0%	29%	0%	.	.
CC(C)CCC(CCN1CCCC1)c1ccc2c(c1)OCO2 (stereo unspecified)	2%	1.4µM*	?	-35%	-5%	6
COC(=O)[C@H]1C[C@@H](c2ccccc2)[C@H](C)C1(C)C	-15%	27%	85%	28%	4%	-3
Cc1cccc(OCc2nnc(SCC(=O)Nc3nccs3)o2)c1	1%	-32%	44%	79µM*	7%	0
COc1ccc(C)cc1NC(=O)Cn1c(=O)c(C(F)(F)F)nc2ccccc21	-3%	-3%	23%	5%	.	.
Cc1ccccc1[C@@H](NC(=O)OC(C)(C)C)C(=O)OC(C)(C)C	-1%	4%	52%	6%	-4%	13
COc1ccc(N2CCN(Cc3csc(C)c3-c3ccc(C)cc3)CC2)cc1	3%	13µM*	35µM*	28µM*	-2%	11
Cc1ccc2nc(N(CCN(C)C)C(=O)c3ccc4ccccc4c3)sc2c1	-5%	45µM*	-3%	?	2%	12
O=C(C[n+]1ccccc1)N/N=C/c1ccc(Cl)cc1	-1%	?	25%	50µM*	-2%	-1
O=C1C(c2ccccc2)=[N+]([O-])c2ccccc21	-12%	25µM*	?	10µM*	0.17µM*	-6
Cn1c(N)c(C(=O)Nc2ccccc2F)sc1=S	-10%	-33%	?	-33%	-23%	0
CCOC(=O)CNCCC(=O)c1ccc(Br)cc1	-5%	?	22%	?	12µM*	-10
CC(CCc1ccccc1)NC(=O)CN1CCOc2ccccc21 (stereo unspecified)	.	-33%	40%	.	-5%	-8
COc1ccc(C)cc1Nc1n[n+](-c2ccccc2)c(-c2ccc(NC(C)=O)cc2)s1	-1%	-30%	42%	?	-22%	-16
O=c1[nH]cc(C=NNc2ccccc2)c(=O)[nH]1	.	.	.	.	-28%	-20
Cc1cccc(OCCCCn2c(C3CC(=O)N(c4ccccc4Cl)C3)nc3ccccc32)c1 (stereo unspecified)	-12%	-35%	3%	50µM*	.	.
C#CCSc1nc2sc3c(c2c(=O)n1-c1cccc(OC)c1)CCN(C(C)=O)C3	-9%	89µM*	-3%	?	.	.
COc1ccccc1-n1ccnc1SCC(=O)NCc1ccco1	-9%	40µM*	-31%	-39%	24µM*	-10
SMILES	KAT2A inh	JMJD2A Tudor inh	HP1b chromo inh	BAZ2B block	PLK1 PBD block	PI5P4Ka inh
Cc1ccccc1C(=O)NNC(=O)CCCCC(=O)NNC(=O)c1ccccc1C	.	-10%	7%	.	-6%	2
O=C(/C(=C/c1ccccc1)n1cncn1)c1ccc(Cl)cc1Cl	3%	-24%	1%	-9%	19µM*	6
CCCn1c(SC/C(O)=C(\C#N)c2nc3ccccc3[nH]2)n[nH]c1=O	-6%	-12%	27%	-13%	-4%	-11
CCCCCCN1C[C@@H](O)[C@H](n2cc(-c3ccc(F)cc3)nn2)C[C@@H]1c1ccc(C)cc1	.	.	.	.	1%	-1
c1cc2c(cc1OCCNC1CCCC1)CCC2	-16%	.	.	56µM*	.	.
CN1Cc2cccc3c2C(Cc2ccccc2S3)C1 (stereo unspecified)	3%	10µM*	22%	-8%	7%	15
CCn1c(SCC(N)=O)nnc1-c1ccc(OC)c(OC)c1	-10%	-20%	8%	.	-7%	.
Cc1ccc(S(=O)(=O)Nc2nc3c(s2)C(=O)CC(C)(C)C3)cc1	2%	-7%	27%	-37%	-15%	7
CCc1ccc(-c2nc(SCC(=O)NC3CC3)n[nH]2)cc1	4%	-6%	2%	11%	-1%	6
CC1S/C(=N/N=C2CCC(C(C)(C)C)CC2)NC1=O (stereo unspecified)	-6%	-22%	26%	56µM*	-11%	1
Cc1cc(C)c(S(=O)(=O)/N=C2\C=CC(=O)C(Cl)=C2)c(C)c1	-16%	32µM*	?	-12%	28µM*	.
O=C(COC(=O)c1ccc2ncsc2c1)NCc1ccccc1Cl	-8%	1%	57%	.	2%	0
NC(=O)C1(N2CCCCC2)CCN(C(=O)Nc2ccc(F)cc2F)CC1	-2%	-14%	30%	-5%	.	.
O=S(=O)(c1ccc2ncccc2c1)N1CCN(c2nc(-c3cccs3)nc3ccccc23)CC1	.	-31%	13%	.	.	.
COc1ccc(/C=N\NC(=O)c2cc(O)c(O)c(O)c2)cc1CN1CCN(c2ccc(F)cc2)CC1	-6%	56µM*	?	35µM*	?	-25
Cc1ccccc1OCCNc1cc(N2CCN(CCO)CC2)ccc1[N+](=O)[O-]	2%	?	?	32µM*	-7%	27
CC(=O)c1ccc(NC(=O)c2ccc(CN3C(=O)CCn4nc(C)cc43)cc2)cc1	0%	-16%	13%	-15%	.	.
O=CNc1cc(-c2ccoc2)cn2c(-c3ccc(F)cc3)cnc12	.	.	.	.	?	-60*
